SMILES strings stand for the structures. Compounds without any hit were thinned out: in the full panel of roughly 83,000, 20% have a hit.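 Testing used 96-well plates and a 48-hour single-concentration exposure. Example: -40 means 40% of the starting cells died.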 Values without a mark were called inactive. Active and inactive are the calls of the source. How the source made its calls: active means growth percent below 10; inactive means the rest.

Test systems include NCI-H23 lung; NCI-H226 lung; NCI-H322M lung; HOP-62 NSCLC; NCI-H460 lung; HOP-92 NSCLC; NCI-H522 lung; A549/ATCC NSCLC; 786-0 renal; COLO 205 colon; DU-145 prostate; K-562 leukemia; MALME-3M melanoma; MDA-MB-231 breast; RXF 393 renal; SF-268 CNS; SF-295 CNS; SF-539 CNS; UACC-257 melanoma; M14 melanoma.
Holding throughout (assay): NCI-60 one-dose screen, 48 h (100 = growth as untreated, 0 = no growth, -100 = all killed)
Holding throughout (conditions): 10 µM unless noted

Take `CN1CCN(c2ccc(-c3cnc4c(-c5csc6ccccc56)cnn4c3)cc2)CC1`: the growth with NCI-H23 lung is 14.3%; with NCI-H226 lung it was -5.69% (active); with NCI-H322M lung it was 10.2%; in the assay on HOP-62 NSCLC it was -35.2% (active); with NCI-H460 lung, -78.2% (active); in the assay on HOP-92 NSCLC, 0.36% (active). For the same compound, the growth in the assay with NCI-H522 lung was -60.8% (active); with A549/ATCC NSCLC, -76.9% (active); in the assay with 786-0 renal, -68.5% (active); with COLO 205 colon, -80.9% (active); in the assay on DU-145 prostate it was 9.16% (active); in the assay with K-562 leukemia it was 3.45% (active). Further, the growth with MALME-3M melanoma was -70.1% (active); in the assay on MDA-MB-231 breast, -25.3% (active); in the assay with RXF 393 renal, -66.4% (active); in the assay with SF-268 CNS it was -15.8% (active); with SF-295 CNS, -49.7% (active); in the assay with SF-539 CNS, -86.4% (active). Moreover, the growth with UACC-257 melanoma is -76.3% (active); in the assay with M14 melanoma, -71.8% (active).

As to `CCOc1ccc2nc(SCc3nc4n(n3)S(=O)(=O)c3ccccc3N4C)sc2c1`, the growth in the assay on NCI-H23 lung was 13.2%; with NCI-H226 lung it was 32%; in the assay with NCI-H322M lung it was 38.6%; in the assay on HOP-62 NSCLC, -42.9% (active); in the assay with NCI-H460 lung, 38.2%; with HOP-92 NSCLC, -14% (active). Further, the growth was 22.6% with NCI-H522 lung; 24% in the assay with A549/ATCC NSCLC; -33.3% (active) in the assay on 786-0 renal; 23.3% with COLO 205 colon; 25.3% in the assay with DU-145 prostate; 34.8% in the assay with K-562 leukemia. Further, the growth was 10.1% in the assay on MALME-3M melanoma; 10.5% in the assay with MDA-MB-231 breast; 7.23% (active) with RXF 393 renal; 25.9% in the assay on SF-268 CNS; 6.74% (active) with SF-295 CNS; 8.46% (active) with SF-539 CNS. Also, the growth in the assay with UACC-257 melanoma is 24.4%.

Take `Cc1ccc(C(=O)N/N=C/c2cccc([N+](=O)[O-])c2)cn1`: the growth was 101% with NCI-H23 lung; 90% with NCI-H226 lung; 97.1% in the assay with NCI-H322M lung; 98.7% in the assay on HOP-62 NSCLC; 106% with NCI-H460 lung; 91.4% in the assay on HOP-92 NSCLC. Further, the growth in the assay with NCI-H522 lung was 84.8%; with A549/ATCC NSCLC, 92.1%; with 786-0 renal it was 31.4%; in the assay with COLO 205 colon, 112%; in the assay on DU-145 prostate, 100%; in the assay on K-562 leukemia, 101%. In addition, the growth in the assay with MALME-3M melanoma was 114%; in the assay on MDA-MB-231 breast it was 95.6%; with RXF 393 renal, 110%; in the assay with SF-268 CNS, 110%; with SF-295 CNS, 107%; in the assay with SF-539 CNS, 98.6%. In addition, the growth in the assay with UACC-257 melanoma is 95.6%.

Turning to `COc1ccc(CN2c3ccccc3Sc3ccccc32)c(F)c1`, the growth was 50.5% in the assay with NCI-H23 lung; 56.1% in the assay on NCI-H226 lung; 44.7% in the assay on NCI-H322M lung; 26.6% with HOP-62 NSCLC; 11% in the assay on NCI-H460 lung; 33.2% with HOP-92 NSCLC. Moreover, the growth in the assay on NCI-H522 lung is -12% (active); in the assay on A549/ATCC NSCLC it was 34.1%; with 786-0 renal it was 42.2%; in the assay on COLO 205 colon, 11.7%; in the assay on DU-145 prostate, 20.5%; in the assay on K-562 leukemia it was 8.99% (active). Moreover, the growth is 57% with MALME-3M melanoma; 60.4% in the assay on MDA-MB-231 breast; 0.721% (active) in the assay with RXF 393 renal; 52.3% in the assay with SF-268 CNS; 7.51% (active) in the assay with SF-295 CNS; -3.66% (active) in the assay with SF-539 CNS. Moreover, the growth with UACC-257 melanoma was 52.3%.

For the compound `CCOC(=O)Nc1ccc(-c2nc(-c3cccc(OC)c3)c(-c3ccnc(Br)c3)[nH]2)cc1`, the growth with NCI-H23 lung is 31.7%; in the assay with NCI-H226 lung it was 46.4%; in the assay on NCI-H322M lung, 45.7%; in the assay with HOP-62 NSCLC it was 30.2%; with NCI-H460 lung, 27.2%; in the assay on HOP-92 NSCLC, 42.2%. For the same compound, the growth with NCI-H522 lung is 30.2%; in the assay on A549/ATCC NSCLC, 36.9%; in the assay on 786-0 renal, 9.61% (active); in the assay with COLO 205 colon it was 49.2%; in the assay on DU-145 prostate, 51.9%; in the assay with K-562 leukemia, 11.9%. Besides, the growth with MALME-3M melanoma is 40.5%; in the assay on MDA-MB-231 breast it was 41.2%; in the assay on RXF 393 renal it was -27% (active); in the assay on SF-268 CNS, 51.9%; with SF-295 CNS it was -36.1% (active); in the assay with SF-539 CNS, 21.7%. Besides, the growth with UACC-257 melanoma was 56.1%.

For `COc1ccc(-c2nc3sc(-c4ccc(Cl)cc4)cn3n2)cc1`, the growth with NCI-H23 lung is 58.5%; in the assay with NCI-H226 lung, 50.1%; in the assay with NCI-H322M lung it was 17.8%; with HOP-62 NSCLC, 39.6%; in the assay with NCI-H460 lung, -39.3% (active); in the assay with HOP-92 NSCLC it was 21.5%. For the same compound, the growth with NCI-H522 lung is 61%; in the assay on A549/ATCC NSCLC, -30.3% (active); in the assay with 786-0 renal, -75.8% (active); in the assay with COLO 205 colon, 52.5%; with DU-145 prostate it was 80.7%; with K-562 leukemia, 61.5%. Further, the growth in the assay on MALME-3M melanoma is 50.8%; in the assay with MDA-MB-231 breast, 13.3%; with RXF 393 renal, 59%; in the assay on SF-268 CNS, 65.1%; in the assay on SF-295 CNS, 24.2%; in the assay on SF-539 CNS it was 15.4%. Also, the growth in the assay on UACC-257 melanoma is 84.6%.

For `COc1ccc(-c2c(C(=O)NS(C)(=O)=O)n(Cc3cccc(C(F)(F)F)c3)c3ccccc23)cc1`, the growth in the assay with NCI-H23 lung was 97.4%; in the assay with NCI-H226 lung it was 82.1%; in the assay on NCI-H322M lung, 94.5%; with HOP-62 NSCLC it was 89.4%; with NCI-H460 lung it was 89.7%; in the assay on HOP-92 NSCLC, 62.2%. Further, the growth was 80.8% with NCI-H522 lung; 88.8% with A549/ATCC NSCLC; 95.3% with 786-0 renal; 105% with COLO 205 colon; 100% with DU-145 prostate; 87.7% in the assay with K-562 leukemia. Moreover, the growth was 76.8% with MALME-3M melanoma; 95.5% with MDA-MB-231 breast; 111% in the assay on RXF 393 renal; 95% with SF-268 CNS; 89.8% in the assay on SF-295 CNS; 98.3% in the assay on SF-539 CNS. Moreover, the results for the growth in the assay with UACC-257 melanoma and with M14 melanoma were 95.2% and 94.6%, respectively.

With `Cc1ccc(-c2nn(C)c(=O)c3noc(-c4ccc(C)cc4)c23)cc1`, the growth with NCI-H23 lung was 43.1%; in the assay with NCI-H226 lung, 58%; in the assay on NCI-H322M lung it was 56.4%; in the assay on HOP-62 NSCLC, 28.1%; in the assay with NCI-H460 lung, 22.7%; with HOP-92 NSCLC, 14.2%. Besides, the growth with NCI-H522 lung is 9.02% (active); in the assay on A549/ATCC NSCLC, 46.2%; with 786-0 renal it was 29%; with COLO 205 colon, 12.5%; in the assay on DU-145 prostate it was 35.3%; with K-562 leukemia it was 17%. Also, the growth with MALME-3M melanoma is 73.9%; with MDA-MB-231 breast, 58.3%; in the assay with RXF 393 renal it was 13.6%; in the assay with SF-268 CNS, 55.1%; in the assay with SF-295 CNS it was 41.2%; in the assay on SF-539 CNS, -4.12% (active). The growth in the assay with UACC-257 melanoma is 62.8%.

The values above are taken from PubChem BioAssay (NCI).
